Assay outcomes (PubChem BioAssay)
KinaseGlo FLuc: Kinase-Glo luciferase inhibition (counter-screen); Kinase-Glo luciferase, ATP luminescence, 8 min; 0.28% of 200,000 active; Q27757; Potency, µM (titrated, usually from 38.3 µM), for inactives: at the top dose activity change, negative = inhibition, actives largely listed as inhibitors; note: nearly all actives have a fitted effect of over 60% in size
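Recombinant Kinase-Glo luciferase, 10 uM ATP (linear range), luciferin; imidazole pH 7.2 / KCl / MgCl2 / Tween / BSA buffer; 8 min RT; luminescence.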
Gal4-VP16 FLuc: Gal4-VP16 reporter inhibition counter-screen. Potency, µM (highest dose often 53.6 µM), without a hit: at the top dose activity, negative = inhibition, hits mostly inhibitors. AID 2546. 3.5% of 310,000 active. Drosophila S2 Gal4-VP16 UAS-luciferase, luminescence, 20 h;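 note: Gal4-VP16 expression switched on by copper sulfate through the metallothionein promoter; nearly all actives have a fitted effect of over 50% in size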
RORg inh: inhibitors of mouse ROR gamma transcriptional activity; 5.4% of 310,000 active; P51450; Drosophila S2 Gal4-RORgamma UAS-luciferase reporter, 20 h; Potency, µM (highest dose often 53.6 µM), for inactives: at the highest dose activity change, negative = inhibition, usual class: inhibitors; note: nearly all actives have a fitted effect of over 60% in size
Target sequence (P51450 whole entry, looked up, the tested form may be a part): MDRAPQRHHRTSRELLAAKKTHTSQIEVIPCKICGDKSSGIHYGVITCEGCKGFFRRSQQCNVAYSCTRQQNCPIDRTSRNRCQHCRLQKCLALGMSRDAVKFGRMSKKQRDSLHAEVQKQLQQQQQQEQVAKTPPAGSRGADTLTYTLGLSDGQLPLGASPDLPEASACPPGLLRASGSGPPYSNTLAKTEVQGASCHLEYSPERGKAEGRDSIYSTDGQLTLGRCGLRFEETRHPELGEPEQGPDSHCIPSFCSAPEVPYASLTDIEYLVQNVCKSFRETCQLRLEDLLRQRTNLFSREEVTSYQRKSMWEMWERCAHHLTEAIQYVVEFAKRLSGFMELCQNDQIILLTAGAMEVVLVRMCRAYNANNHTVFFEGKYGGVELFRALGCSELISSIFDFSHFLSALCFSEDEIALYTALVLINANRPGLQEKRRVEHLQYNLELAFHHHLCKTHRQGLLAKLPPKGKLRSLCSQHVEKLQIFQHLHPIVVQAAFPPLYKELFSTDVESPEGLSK
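Luciferase reporter read in Schneider cells carrying Gal4-RORγ (mouse) and UAS-Photinus luciferase; cells given compound 1 h before 700 uM copper sulfate induction, then incubated 20 h at ambient temperature.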
The depositor's hits bear a star; [ ] = another dose, or the depositor's remark. Only some compounds are listed: those with a hit (about 6.2% of all), similar ones and a draw of the others. Calls come from the whole dose curve; as a rule, active = well fitted curve in the direction sought with a large enough effect; inconclusive = small, poorly fitted or top-dose-only effect, or another doubt; inactive = no such curve, though single readings can be large; an effect the other way counts as inactive or inconclusive. % is set by controls: 0 for no effect and ±100 for the full control effect; potency is the fitted concentration of half-maximal effect.

Results for COC(=O)c1sccc1NC(=O)Nc1ccc(C)c(C)c1 ?
Gal4-VP16 FLuc: inconclusive; RORg inh: 0%

Results for CC1=NN(c2ccccc2)C(=O)/C1=C/c1c(O)n(-c2ccc(F)c(Cl)c2)[nH]c1=O ?
KinaseGlo FLuc: -2%; Gal4-VP16 FLuc: -8%; RORg inh: 1%

What do the screens show for `c1ccc(NC2=Nc3cccc4cccc2c34)cc1`?
KinaseGlo FLuc: -5%; Gal4-VP16 FLuc: inconclusive; RORg inh: inconclusive

What do the screens show for `COC(=O)c1ccc(C(NC(=O)OCc2ccccc2)/C(C)=C/[C@@H](C)C(=O)NCc2nc3ccccc3s2)cc1` (stereo partly specified)?
KinaseGlo FLuc: -2%; Gal4-VP16 FLuc: -1%; RORg inh: 44%

Results for Cc1nn(-c2ccccc2)c2nc(-c3cccs3)cc(C(=O)NN)c12 ?
KinaseGlo FLuc: -2%; Gal4-VP16 FLuc: -1%; RORg inh: 17%

Results for S=c1[nH]nc(C2COc3ccccc3O2)o1 (stereo unspecified) ?
KinaseGlo FLuc: 12%; Gal4-VP16 FLuc: 0%; RORg inh: inconclusive

Results for Cc1noc(C)c1C(=O)Nc1ccc2ccccc2c1 ?
Gal4-VP16 FLuc: 27%; RORg inh: 16%

Results for Cc1csc(NC(=O)c2ccc(S(=O)(=O)N3CCCC3)cc2)n1 ?
Gal4-VP16 FLuc: 7%; RORg inh: -2%

What do the screens show for `COc1ccc(/C=N/Nc2nc(Nc3ccccc3)nc(N3CCCCC3)n2)c(OC)c1`?
KinaseGlo FLuc: 0%; Gal4-VP16 FLuc: 11µM*; RORg inh: 3.2µM*

Results for NNC(=O)c1cccn(Cc2ccc(Cl)cc2Cl)c1=O ?
Gal4-VP16 FLuc: 7%; RORg inh: -14%

Results for CN(C)c1cc(C(F)(F)F)nc(-c2ccccn2)n1 ?
KinaseGlo FLuc: 4%; Gal4-VP16 FLuc: inconclusive; RORg inh: inconclusive

Results for CCN(CC(=O)NC(C)C)Cc1nc2c(Br)cc(Br)cc2c(=O)[nH]1 ?
Gal4-VP16 FLuc: 7.1µM*; RORg inh: 2.2µM*

Results for Cn1c(CNc2cccc(C(F)(F)F)c2)n[nH]c1=S ?
KinaseGlo FLuc: -2%; Gal4-VP16 FLuc: -4%; RORg inh: inconclusive

How did C=CCN(CC=C)S(=O)(=O)c1ccc(NC(=S)NC(=O)/C=C/c2cccc3ccccc23)cc1 do in these assays?
KinaseGlo FLuc: -6%; Gal4-VP16 FLuc: inconclusive; RORg inh: 2.2µM*

Results for NCCCNC(=O)c1ccc(/C=N/O)nc1 ?
KinaseGlo FLuc: -2%; Gal4-VP16 FLuc: -3%; RORg inh: 0%

What do the screens show for `Cc1cccc(NC(=S)NCc2ccc3c(c2)OCO3)c1C`?
KinaseGlo FLuc: 0%; Gal4-VP16 FLuc: 13µM*; RORg inh: 5µM*

What do the screens show for `Cc1ccc2[nH]c(=S)cc(C)c2c1`?
KinaseGlo FLuc: -1%; Gal4-VP16 FLuc: inconclusive; RORg inh: 16µM*

Results for C[N+]1(C)CCc2cc(O)c(O)cc2[C@H]1Cc1ccc(O)c(O)c1 ?
KinaseGlo FLuc: -2%[7.66 µM]

Results for CCc1nnc(NS(=O)(=O)c2ccc(N=Cc3c(C)[nH]n(-c4ccc(C)c(C)c4)c3=O)cc2)s1 ?
KinaseGlo FLuc: 2µM*; Gal4-VP16 FLuc: -17%; RORg inh: 24%

Results for O=C(NNc1nc2c(F)cccc2s1)C1COc2ccccc2O1 (stereo unspecified) ?
KinaseGlo FLuc: -1%; Gal4-VP16 FLuc: -2%; RORg inh: 2%

Results for CCCNC(=O)/C(C#N)=C1\N=C(NC(=O)c2cccs2)c2ccccc21 ?
Gal4-VP16 FLuc: inconclusive; RORg inh: 26%

Results for Cn1cc(/C=N/Nc2ccccc2)c2ccccc21 ?
KinaseGlo FLuc: -2%; Gal4-VP16 FLuc: -4%; RORg inh: 5%

What do the screens show for `COc1ccccc1Oc1nc([N+](=O)[O-])nn1CC(N)=O`?
KinaseGlo FLuc: 2%; Gal4-VP16 FLuc: -6%[10 µM]; RORg inh: 6%

What do the screens show for `COc1cccc(NC(=O)CCc2c(C)nc3nc(CNC(=O)c4cccc(F)c4)nn3c2C)c1`?
Gal4-VP16 FLuc: -3%; RORg inh: 11%

Results for c1ccc(-c2nc(N3CCN(c4ccccc4)CC3)nc(-n3ccnc3)n2)cc1 ?
Gal4-VP16 FLuc: 16µM*; RORg inh: 13µM*

Results for Cc1nn(Cc2ccc(C(=O)Nc3nccs3)cc2)c(C)c1Cl ?
KinaseGlo FLuc: -3%; Gal4-VP16 FLuc: inconclusive; RORg inh: 13µM*

Results for Cc1nn2c(Nc3ccccc3)c3c(nc2c1-c1ccccc1)CCC3 ?
KinaseGlo FLuc: -2%; Gal4-VP16 FLuc: 5µM*; RORg inh: 2.8µM*

What do the screens show for `NC(=O)CCc1nc2cc(C(F)(F)F)ccc2n(Cc2ccccc2)c1=O`?
Gal4-VP16 FLuc: 2%; RORg inh: 38%

Results for CC(C)(C)C(=O)Nc1nnc(SCC(=O)NC2CC2)s1 ?
Gal4-VP16 FLuc: -5%; RORg inh: 24%

What do the screens show for `CC(C)c1ccc(NC(=O)C2C3C=CC4(CN(CCCN5CCOCC5)C(=O)C24)O3)cc1` (stereo unspecified)?
KinaseGlo FLuc: 3%; Gal4-VP16 FLuc: -3%; RORg inh: -1%

How did CCc1ccc(OCCn2ccnc2)cc1 do in these assays?
Gal4-VP16 FLuc: -7%; RORg inh: -12%

What do the screens show for `Cc1ccc(S(=O)(=O)N(C)C)cc1NC(=S)NC1CCCC(C)C1C` (stereo unspecified)?
KinaseGlo FLuc: -1%; Gal4-VP16 FLuc: 5µM*; RORg inh: 4µM*

How did O=C(Nc1cccc(Br)c1)c1ccc(OC2CSC2)cc1 do in these assays?
KinaseGlo FLuc: inconclusive; Gal4-VP16 FLuc: 11%; RORg inh: 12%

Results for CCCn1c(NC(=O)c2cccc(S(=O)(=O)N3CCCC3)c2)nc2ccccc21 ?
KinaseGlo FLuc: -1%; Gal4-VP16 FLuc: 6.3µM*; RORg inh: 2.8µM*

How did CC(=O)Nc1cccc(/C(C)=N/NC(=O)c2cccs2)c1 do in these assays?
KinaseGlo FLuc: 1%; Gal4-VP16 FLuc: 3%; RORg inh: -7%

Results for CC1CC=CC2C1C(=O)N(Cc1ccccc1)C2c1ccc2ccccc2c1Br (stereo unspecified) ?
Gal4-VP16 FLuc: 22µM*; RORg inh: inconclusive

What do the screens show for `Clc1ccc(-c2nnc(CSc3nnc(-c4cccs4)o3)o2)cc1`?
KinaseGlo FLuc: -4%; Gal4-VP16 FLuc: 12%; RORg inh: 41%

Results for CNC(=S)N/N=C(\C)c1ccc(N2CCOCC2)cc1 ?
KinaseGlo FLuc: -1%; Gal4-VP16 FLuc: inconclusive; RORg inh: 7.9µM*

How did CCCn1c(SC(C)C(=O)NCC2CCCO2)nc2sc(CC)cc2c1=O (stereo unspecified) do in these assays?
Gal4-VP16 FLuc: 3%; RORg inh: 26%

Results for O=C(Nc1ccc(Cl)cc1Cl)c1cccc(N2C(=O)C=CC2=O)c1 ?
KinaseGlo FLuc: -2%; Gal4-VP16 FLuc: -4%; RORg inh: 4%

How did O=C(CCc1ccccc1)Nc1nnc(-c2ccc3c(c2)OCCO3)o1 do in these assays?
KinaseGlo FLuc: 10%; Gal4-VP16 FLuc: inconclusive; RORg inh: 6.3µM*

Results for COc1ccc2[nH]cc(C(=O)CCl)c2c1 ?
Gal4-VP16 FLuc: 6.3µM*; RORg inh: 7.9µM*

What do the screens show for `CC1=CC(C)(C)Nc2ccc(CSc3ccccc3)cc21`?
KinaseGlo FLuc: -8%[7.66 µM]

Results for Cc1c(C(=O)N2CCCCC2)c(S(=O)(=O)N2CCC(C)CC2)c(C)n1C ?
Gal4-VP16 FLuc: 1%; RORg inh: -13%

What do the screens show for `CC(C)(C)OC(=O)CNC(=O)c1[nH]cnc1C(=O)Nc1ccc(CNC(=O)OC(C)(C)C)cc1`?
Gal4-VP16 FLuc: inconclusive; RORg inh: 11µM*

How did Nc1ccccc1SCC1CSc2nc3ccccc3c(=O)n21 (stereo unspecified) do in these assays?
KinaseGlo FLuc: 0%; Gal4-VP16 FLuc: 3%; RORg inh: inconclusive
